About 2,000 (36%) of roughly 5,500 compounds were called active. Another 18% or so got no clear call; they are omitted. No stated cut-off is given here; in the data, active means normalized growth mostly below about 0.91 (no sharp cut-off); inconclusive means no clear call, values can overlap the other calls; inactive means mostly above about 0.92. The list shows a part of the results.
Assay: chemical genetic growth profiling, strain panel (AID 1159580);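 further: tested at 20 µM; growth read once vehicle control cultures reached saturation at 30 °C; 1 = growth at the plate median or of vehicle wells; lower values mean less growth of the strain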
Settings: S. cerevisiae deletion strains, growth OD
[1] = locus YHR030C, strain SLT2, hits give low values
[2] = locus YJL095W, strain BCK1, hits give low values

Measured: normalized growth

COc1ccc(-c2coc3cc(O)ccc3c2=O)c(OC)c1O
inactive: locus YAL013W, strain DEP1, hits give low values 0.991 | locus YAL021C, strain ccr4, hits give low values 0.979 | locus YAL026C, strain drs2, hits give low values 0.979 | locus YAL030W, strain snc1, hits give low values 0.947 | locus YBL061C, strain skt5, hits give low values 0.973 | locus YBR009C, strain hhf1, hits give low values 0.966 | locus YBR021W, strain FUR4, hits give low values 1.12 | locus YBR023C, strain chs3, hits give low values 0.98 | locus YBR171W, strain sec66, hits give low values 0.983 | locus YBR229C, strain ROT2, hits give low values 0.949 | locus YBR231C, strain swc5, hits give low values 0.989 | locus YBR279W, strain paf1, hits give low values 0.983 | locus YCL011C, strain gbp2, hits give low values 0.977 | locus YCL016C, strain dcc1, hits give low values 0.978 | locus YCL029C, strain bik1, hits give low values 0.972 | locus YCL061C, strain MRC1, hits give low values 0.991 | locus YCL069W, strain vba3, hits give low values 0.981 | locus YCR088W, strain abp1, hits give low values 0.983 | locus YDL005C, strain med2, hits give low values 0.977 | locus YDL035C, strain GPR1, hits give low values 1 | locus YDL040C, strain nat1, hits give low values 0.987 | locus YDL074C, strain BRE1, hits give low values 1.03 | locus YDL101C, strain DUN1, hits give low values 0.97 | locus YDL185W, strain tfp1, hits give low values 0.968 | locus YDL192W, strain arf1, hits give low values 0.984 | locus YDR001C, strain nth1, hits give low values 0.983 | locus YDR069C, strain doa4, hits give low values 0.947 | locus YDR101C, strain arx1, hits give low values 0.975 | locus YDR137W, strain rgp1, hits give low values 0.986 | locus YDR159W, strain sac3, hits give low values 0.953 | locus YDR162C, strain NBP2, hits give low values 0.966 | locus YDR195W, strain ref2 0.94 | locus YDR297W, strain sur2, hits give low values 0.979 | locus YDR318W, strain mcm21, hits give low values 0.99 | locus YDR334W, strain swr1, hits give low values 0.967 | locus YDR335W, strain msn5, hits give low values 0.991 | locus YDR388W, hits give low values 0.988 | locus YDR392W, strain spt3, hits give low values 0.945 | locus YDR502C, strain sam2, hits give low values 0.977 | locus YEL003W, strain gim4, hits give low values 0.976 | locus YEL037C, strain rad23, hits give low values 0.967 | locus YEL061C, strain CIN8 (second series), hits give low values 0.967 | locus YEL061C, strain CIN8, hits give low values 0.985 | locus YER015W, strain faa2, hits give low values 0.983 | locus YER016W, strain bim1, hits give low values 0.986 | locus YER110C, hits give low values 0.962 | locus YER111C, strain swi4, hits give low values 0.971 | locus YER155C, strain BEM2 (second series), hits give low values 0.985 | locus YER155C, strain BEM2, hits give low values 1 | locus YER167W, strain BCK2, hits give low values 0.983 | locus YFR010W, strain ubp6, hits give low values 0.968 | locus YGL078C, strain dbp3, hits give low values 0.986 | locus YGL086W, strain mad1, hits give low values 0.971 | locus YGL167C, strain pmr1, hits give low values 0.959 | locus YGL173C, strain kem1, hits give low values 0.974 | locus YGL227W, strain vid30, hits give low values 0.957 | locus YGL240W, strain doc1, hits give low values 0.977 | locus YGL248W, strain PDE1, hits give low values 0.982 | locus YGL253W, strain hxk2, hits give low values 0.989 | locus YGR135W, strain pre9, hits give low values 1.01 | locus YGR252W, strain gcn5, hits give low values 1.12 | locus YHR013C, strain ard1, hits give low values 0.933 | locus YHR027C, strain rpn1, hits give low values 0.989 | [1] 0.99 | locus YHR079C, strain IRE1 (second series), hits give low values 0.974 | locus YHR094C, strain hxt1, hits give low values 0.988 | locus YHR129C, strain ARP1, hits give low values 0.993 | locus YHR142W, strain chs7, hits give low values 1 | locus YHR200W, strain rpn10, hits give low values 0.991 | locus YIL066C, strain RNR3, hits give low values 0.981 | locus YIL073C, strain SPO22, hits give low values 0.98 | locus YIL125W, strain kgd1, hits give low values 0.99 | locus YIR030C, strain dcg1, hits give low values 0.985 | locus YJL092W, strain hpr5, hits give low values 0.986 | locus YJL095W, strain BCK1 (second series), hits give low values 0.986 | [2] 0.978 | locus YJL115W, strain asf1, hits give low values 0.996 | locus YJL129C, strain trk1, hits give low values 0.966 | locus YJL134W, strain LCB3, hits give low values 0.983 | locus YJL154C, strain vps35, hits give low values 0.977 | locus YJL164C, strain tpk1, hits give low values 0.969 | locus YJL166W, strain qcr8, hits give low values 0.98 | locus YJL168C, strain set2, hits give low values 0.993 | locus YJL187C, strain SWE1 (second series), hits give low values 0.963 | locus YJL187C, strain SWE1, hits give low values 0.979 | locus YJR043C, strain POL32, hits give low values 0.985 | locus YKL009W, strain mrt4, hits give low values 0.965 | locus YKL068W, hits give low values 0.975 | locus YKL085W, strain MDH1 (second series), hits give low values 0.976 | locus YKL085W, strain MDH1, hits give low values 0.976 | locus YKL160W, strain elf1, hits give low values 0.999 | locus YKR001C, strain vps1, hits give low values 1 | locus YKR026C, strain gcn3, hits give low values 0.961 | locus YKR091W, strain srl3, hits give low values 0.973 | locus YLL001W, strain dnm1, hits give low values 1 | locus YLL026W, hits give low values 0.991 | locus YLL041C, strain sdh2, hits give low values 0.994 | locus YLR027C, strain aat2, hits give low values 0.976 | locus YLR039C, strain RIC1, hits give low values 0.97 | locus YLR058C, strain SHM2, hits give low values 0.972 | locus YLR102C, strain apc9, hits give low values 0.991 | locus YLR221C, strain rsa3, hits give low values 0.966 | locus YLR258W, strain gsy2, hits give low values 0.983 | locus YLR262C, strain YPT6 (second series), hits give low values 0.977 | locus YLR262C, strain YPT6, hits give low values 0.907 | locus YLR268W, strain sec22, hits give low values 0.989 | locus YLR320W, strain mms22, hits give low values 0.979 | locus YLR330W, strain CHS5, hits give low values 0.99 | locus YLR342W, strain FKS1 (second series), hits give low values 0.987 | locus YLR342W, strain FKS1, hits give low values 0.967 | locus YLR357W, strain rsc2, hits give low values 0.947 | locus YLR370C, strain arc18, hits give low values 0.978 | locus YLR371W, strain rom2, hits give low values 0.983 | locus YLR384C, strain iki3, hits give low values 0.975 | locus YLR418C, strain cdc73, hits give low values 1.01 | locus YML016C, strain PPZ1, hits give low values 0.993 | locus YML032C, strain rad52, hits give low values 0.983 | locus YML120C, strain ndi1, hits give low values 0.971 | locus YML124C, strain tub3, hits give low values 0.991 | locus YMR058W, strain fet3, hits give low values 0.977 | locus YMR078C, strain ctf18, hits give low values 0.982 | locus YMR125W, strain sto1, hits give low values 0.96 | locus YMR129W, hits give low values 0.981 | locus YMR205C, strain PFK2, hits give low values 0.953 | locus YMR223W, strain ubp8, hits give low values 0.981 | locus YMR231W, strain pep5, hits give low values 0.982 | locus YMR307W, strain GAS1, hits give low values 1.16 | locus YNL067W, strain RPL9B, hits give low values 0.972 | locus YNL071W, strain lat1, hits give low values 0.984 | locus YNL153C, strain GIM3, hits give low values 0.954 | locus YNL209W, strain ssb2, hits give low values 0.982 | locus YNL233W, strain BNI4, hits give low values 1 | locus YNL248C, strain rpa49, hits give low values 1 | locus YNL250W, strain rad50, hits give low values 0.99 | locus YNL271C, strain bni1, hits give low values 0.987 | locus YNL298W, strain CLA4, hits give low values 0.992 | locus YNL307C, strain MCK1, hits give low values 0.995 | locus YNL322C, strain KRE1 (second series), hits give low values 0.953 | locus YNL322C, strain KRE1, hits give low values 0.99 | locus YNR049C, strain mso1, hits give low values 0.972 | locus YNR052C, strain pop2, hits give low values 0.991 | locus YOL012C, strain htz1 0.858 | locus YOL147C, strain pex11, hits give low values 0.988 | locus YOR001W, strain rrp6, hits give low values 1 | locus YOR061W, strain CKA2, hits give low values 0.966 | locus YOR069W, strain VPS5, hits give low values 0.997 | locus YOR070C, strain gyp1, hits give low values 0.985 | locus YOR080W, strain dia2, hits give low values 0.965 | locus YOR083W, strain WHI5, hits give low values 0.977 | locus YOR106W, strain vam3, hits give low values 0.992 | locus YOR136W, strain idh2, hits give low values 0.99 | locus YOR144C, strain elg1, hits give low values 0.988 | locus YOR184W, strain ser1, hits give low values 0.974 | locus YOR265W, strain rbl2, hits give low values 0.985 | locus YOR270C, strain vph1, hits give low values 0.977 | locus YOR290C, strain snf2, hits give low values 0.92 | locus YOR316C, strain cot1, hits give low values 0.984 | locus YPL051W, strain arl3, hits give low values 1 | locus YPL055C, strain LGE1, hits give low values 0.984 | locus YPL078C, strain atp4, hits give low values 0.982 | locus YPL106C, strain sse1, hits give low values 0.966 | locus YPL240C, strain hsp82, hits give low values 1 | locus YPR119W, strain clb2, hits give low values 0.973 | locus YPR141C, strain kar3, hits give low values 0.985 | locus YPR163C, strain tif3, hits give low values 0.997 | locus YPR167C, strain met16, hits give low values 0.997 | strain wtn01, hits give low values 0.981

COc1ccc2c(=O)c(-c3ccc(O)cc3)coc2c1
inactive: [1] 0.966 | locus YHR079C, strain IRE1, hits give low values 0.939 | [2] 0.962 | locus YJR066W, strain TOR1, hits give low values 0.918 | locus YLR113W, strain HOG1, hits give low values 0.955 | locus YNL183C, strain NPR1, hits give low values 0.918 | locus YOR231W, strain MKK1, hits give low values 0.942 | locus YPL256C, strain CLN2, hits give low values 0.925
